Source: PubChem BioAssay (NCATS)
Results filed as inconclusive are left out. The source made the active and inactive calls. Unless noted, calls come from the whole dose curve.

Key:
[1] = qHTS for Inhibitors of the Functional Ribonucleoprotein Complex (vRNP) of Lassa (LASV) Arenavirus: LASV Primary Screen - GLuc reporter signal (AID 1347082; calls by dose curve; tested in HEK293 reporter line; note: % is set by controls: 0 for no effect and ±100 for the full control effect; nearly all actives have a fitted effect of over 60% in size); details: LASV minigenome vRNP, Gaussia luciferase reporter; series mostly up to 57.5 µM
[2] = qHTS for Inhibitors of the Functional Ribonucleoprotein Complex (vRNP) of Lassa (LASV) Arenavirus: Viability assay - alamar blue signal for LASV Primary Screen (AID 1347083; calls by dose curve; tested in HEK293 reporter line; note: % is set by controls: 0 for no effect and ±100 for the full control effect; nearly all actives have a fitted effect of over 80% in size); details: cell viability, alamar blue fluorescence (LASV minigenome counter-screen); series mostly up to 57.5 µM
[3] = qHTS for Inhibitors of the Functional Ribonucleoprotein Complex (vRNP) of Lymphocytic Choriomeningitis Arenaviruses (LCMV): Viability assay - alamar blue signal for LCMV Primary Screen (AID 1347085; calls by dose curve; tested in HEK293 reporter line; note: % is set by controls: 0 for no effect and ±100 for the full control effect; nearly all actives have a fitted effect of over 80% in size); details: alamar blue viability counter-screen, LCMV vRNP screen cells; series mostly up to 57.5 µM
[4] = target: Nucleoprotein (Lymphocytic choriomeningitis virus (strain Armstrong)) (UniProt P09992); test: qHTS for Inhibitors of the Functional Ribonucleoprotein Complex (vRNP) of Lymphocytic Choriomeningitis Arenaviruses (LCMV): LCMV Primary Screen - GLuc reporter signal (AID 1347086); details: LCMV minigenome vRNP cell assay, Gaussia luciferase reporter; series mostly up to 57.5 µM; note: % is set by controls: 0 for no effect and ±100 for the full control effect; nearly all actives have a fitted effect of over 70% in size
Sequence of Nucleoprotein (Lymphocytic choriomeningitis virus (strain Armstrong)) (P09992 whole entry, looked up): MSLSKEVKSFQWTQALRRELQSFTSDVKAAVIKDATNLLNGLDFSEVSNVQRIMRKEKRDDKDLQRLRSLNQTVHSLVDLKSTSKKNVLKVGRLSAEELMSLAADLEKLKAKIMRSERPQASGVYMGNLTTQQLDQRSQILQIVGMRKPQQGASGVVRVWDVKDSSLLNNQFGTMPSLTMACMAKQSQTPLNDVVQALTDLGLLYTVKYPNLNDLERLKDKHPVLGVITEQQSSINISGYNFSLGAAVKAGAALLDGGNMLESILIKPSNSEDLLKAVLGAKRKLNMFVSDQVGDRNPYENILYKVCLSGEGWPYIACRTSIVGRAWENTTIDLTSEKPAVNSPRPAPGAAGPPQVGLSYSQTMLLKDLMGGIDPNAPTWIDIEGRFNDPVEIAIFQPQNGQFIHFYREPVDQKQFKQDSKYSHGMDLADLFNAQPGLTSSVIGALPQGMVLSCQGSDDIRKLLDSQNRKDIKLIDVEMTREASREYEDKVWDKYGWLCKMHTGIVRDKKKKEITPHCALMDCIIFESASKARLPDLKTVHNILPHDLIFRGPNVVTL

[5] = test system: Zika virus NS2B-NS3 protease; test: Primary screen GU AMC qHTS for Zika virus inhibitors (AID 1347154; active = well fitted curve in the direction sought with a large enough effect; an effect the other way counts as inactive or inconclusive;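 note: 0% = no-inhibitor control and -100% = no-enzyme control; nearly all actives have a fitted effect of over 70% in size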); details: Zika NS2B-NS3 unlinked protease, AMC fluorogenic substrate; series mostly up to 54.1 µM
In short: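 Unlinked Zika NS2B hydrophilic domain/NS3 protease domain noncovalent complex (25 nM final) in 10 mM Tris-HCl pH 8.0, 0.01% Tween 20, with AMC peptide substrate. Fluorescence (ex 340, em 450 nm) change over 15 min, room temperature; percent inhibition fitted to 4-parameter Hill equation.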

[6] = qHTS for inhibitors of Rabies Virus screened against the NCATS CANVASS Library (AID 1347402); details: Rabies virus infection cell assay; series mostly up to 45.9 µM; note: 0% is about no effect
[7] = Cytotoxicity counterscreen for inhibitors of SARS-CoV-2 cell entry (AID 1645845); details: cell viability (SARS-CoV-2 entry assay cells); series mostly up to 57.1 µM; note: % is set by controls: 0 for no effect and ±100 for the full control effect; nearly all actives have a fitted effect of over 50% in size
In short: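 Expi293F/hACE2 cells seeded overnight; cpd pin-transferred in DMSO, 1 h preincubation, + media, 48 h 37 C 5% CO2; ATPLite 1step luminescence; normalized to cells and no cells.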

[8] = Primary qHTS to identify inhibitors of SARS-CoV-2 cell entry (AID 1645846); details: SARS-CoV-2 pseudovirus cell entry assay, luminescence; activity change, negative = inhibition: at 57.1 µM (top of the series) unless noted; series mostly up to 57.1 µM; note: nearly all actives have a fitted effect of over 45% in size
In short: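 HEK293-ACE2 (Expi293F, stable hACE2), 1500 cells/well, o/n 37C; cpd 23 nL pin, 1 h; MLV-PP w/ SARS-CoV-2-S (Wuhan-Hu-1, Δ19 C-term); 48 h 37C; Bright-Glo luminescence; normalized vs S-PP and bald PP.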

[9] = target: Alpha-galactosidase (Coffea arabica) (UniProt Q42656); test: Counterscreen for Glucocerebrosidase Inhibitors: qHTS Assay for Coffee Bean alpha-Galactosidase at pH 4.5 (AID 957; active = well fitted curve in the direction sought with a large enough effect; an effect the other way counts as inactive or inconclusive;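 note: plate controls were enzyme alone for no effect and no enzyme for full effect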); details: purified coffee bean alpha-galactosidase, fluorogenic substrate; series mostly up to 76.9 µM
Sequence of Alpha-galactosidase (Coffea arabica) (Q42656 whole entry, looked up): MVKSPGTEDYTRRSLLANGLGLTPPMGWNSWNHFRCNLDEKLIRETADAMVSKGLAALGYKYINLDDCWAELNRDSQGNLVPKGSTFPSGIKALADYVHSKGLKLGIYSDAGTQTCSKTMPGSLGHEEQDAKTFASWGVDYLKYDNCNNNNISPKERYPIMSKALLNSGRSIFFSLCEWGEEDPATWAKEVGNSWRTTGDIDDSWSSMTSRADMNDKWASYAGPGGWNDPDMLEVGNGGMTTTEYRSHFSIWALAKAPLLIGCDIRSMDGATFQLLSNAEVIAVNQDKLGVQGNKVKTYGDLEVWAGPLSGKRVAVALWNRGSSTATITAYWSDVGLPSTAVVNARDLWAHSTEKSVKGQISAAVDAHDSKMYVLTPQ
In short: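 AC50 values derive from Hill-equation modeling of concentration-response data, normalized to no-enzyme and full-activity controls. The pH 4.5 citrate assay used 2 nM coffee bean enzyme and 80 uM fluorogenic substrate for 20 min.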

[10] = target: Alpha-galactosidase (Coffea arabica) (UniProt Q42656); test: Counterscreen for Glucocerebrosidase Inhibitors: qHTS Assay for Coffee Bean alpha-Galactosidase at pH 5.9 (AID 998; active = well fitted curve in the direction sought with a large enough effect; an effect the other way counts as inactive or inconclusive;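 note: plate controls were uninhibited enzyme for no effect and no-enzyme basal signal for full effect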); details: coffee bean alpha-galactosidase enzyme assay; series mostly up to 76.9 µM
In short: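 Green coffee bean enzyme (2 nM final) was incubated with compounds (0.7 nM–77 uM) and 4-methylumbelliferyl alpha-D-galactopyranoside (80 uM) in citrate buffer pH 5.9, 20 min at room temperature. High-pH stop; fluorescence 365/440 nm; AC50 from Hill fits.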

[11] = Validation screen for inhibitors of Lassa infection (AID 463096); details: Lassa virus infection, cell-based; series mostly up to 46.1 µM; note: % is set by controls: 0 for no effect and ±100 for the full control effect
[12] = Inducers of the Endoplasmic Reticulum Stress Response (ERSR) in human glioma: Validation (AID 504836; active = well fitted curve in the direction sought with a large enough effect; an effect the other way counts as inactive or inconclusive; note: 0% is about no effect); details: human glioma cells, ER stress response reporter; series mostly up to 38.3 µM
In short: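 Stably transfected U87-MG human glioma cells carrying a GRP78-based luminescent sensor were seeded at 1000 cells/well, pin-dosed with compounds and incubated 16 h. Luciferase reagent was then added, and end-point luminescence was read after 10 min at room temperature.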

[13] = Primary qHTS for small molecule stabilizers of the endoplasmic reticulum resident proteome: Secreted ER Calcium Modulated Protein (SERCaMP) assay (AID 1508630; active = well fitted curve in the direction sought with a large enough effect; an effect the other way counts as inactive or inconclusive; note: % is set by controls: 0 for no effect and ±100 for the full control effect); details: SH-SY5Y GLuc-SERCaMP (Gaussia luciferase released on ER calcium loss) secretion, thapsigargin, luminescence; series mostly up to 38.4 µM
In short: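 GLuc-SERCaMP-expressing SH-SY5Y cells, pretreated 16 h with compound, are challenged with thapsigargin to empty ER calcium stores; after 4 h, coelenterazine is added directly to the medium and luminescence is imaged.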

CN(C)Cc1c[nH]c2ccccc12
inactive: Potency [1] | Potency [2] | Potency [3] | Potency [4] | Potency [5] | outcome [6]

O=C(O)C(O)Cc1ccc(O)c(O)c1 (stereo unspecified)
-13% [at 114 µM]: activity change, negative = inhibition [8]
inactive: Potency [1] | Potency [2] | Potency [3] | Potency [4] | outcome [6] | Potency [7]

C/C=C\C/C=C/CCCCCCCCOC(C)=O
inactive: Potency [1] | Potency [2] | Potency [3] | Potency [4]

O=c1cc(-c2ccc(O)c(O)c2)oc2cc(O[C@@H]3O[C@H](CO)[C@@H](O)[C@H](O)[C@H]3O)cc(O)c12
inactive: Potency [1] | Potency [2] | Potency [3] | Potency [4] | outcome [6]

COc1cc2c(cc1O)CC[n+]1cc3c(OC)c(OC)ccc3cc1-2
inactive: Potency [1] | Potency [2] | Potency [3] | Potency [4]

COC(=O)/C=C\C(=O)O
inactive: Potency [1] | Potency [2] | Potency [3] | Potency [4]

S=C(NCc1ccccc1)NCc1ccccc1
inactive: Potency [1] | Potency [2] | Potency [3] | Potency [4]

CC(=O)NCCc1c[nH]c2ccc(O)cc12
inactive: outcome [9] | outcome [10] | Potency [11] | outcome [12] | Potency [1] | Potency [2] | Potency [3] | Potency [4] | outcome [6]

CC(=O)OCC1=C(C(=O)[O-])N2C(=O)[C@@H](NC(=O)CCC[C@@H](N)C(=O)[O-])[C@H]2SC1.[Zn+2]
inactive: Potency [11] | Potency [1] | Potency [2] | Potency [3] | Potency [4]

C[N+]1([O-])CCC[C@@H]1c1cccnc1 (stereo partly specified)
inactive: Potency [1] | Potency [2] | Potency [3] | Potency [4] | Potency [5] | Potency [13]

NCCc1ccccc1
inactive: Potency [1] | Potency [2] | Potency [3] | Potency [4] | Potency [5] | outcome [6] | Potency [13]

CNCC(N)C(=O)O (stereo unspecified)
inactive: Potency [1] | Potency [2] | Potency [3] | Potency [4] | Potency [5]

CCCCC[C@H](O)/C=C/C=C/C/C=C\CCCC(=O)O
inactive: activity change, negative = inhibition [1] -30.5% [at 0.757 µM] | activity change, negative = reduced viability [2] -19.5% [at 0.757 µM] | activity change, negative = lower viability [3] 9.71% [at 0.757 µM] | activity change, negative = inhibition [4] 8.09% [at 0.757 µM]

CNCC/C=C/c1cccnc1
inactive: Potency [1] | Potency [2] | Potency [3] | Potency [4] | Potency [5] | Potency [13]

COc1cc2oc3ccccc3c(=O)c2cc1OC
inactive: Potency [1] | Potency [2] | Potency [3] | Potency [4] | outcome [6]

Cn1cccc1-c1cccnc1
inactive: Potency [1] | Potency [2] | Potency [3] | Potency [4] | Potency [5] | Potency [13]

CC1(C)Oc2cc3oc(=O)ccc3cc2C[C@@H]1O
inactive: Potency [1] | Potency [2] | Potency [3] | Potency [4]

CCCCCCCCCCCCOC(C)=O
inactive: Potency [1] | Potency [2] | Potency [3] | Potency [4]

CC(C)=CCC[C@](C)(O[C@@H]1O[C@H](CO)[C@@H](O)[C@H](O)[C@H]1O)[C@H]1CC[C@]2(C)[C@@H]1[C@H](O)C[C@@H]1[C@@]3(C)CC[C@H](O[C@@H]4O[C@H](CO)[C@@H](O)[C@H](O)[C@H]4O[C@@H]4O[C@H](CO)[C@@H](O)[C@H](O)[C@H]4O)C(C)(C)[C@@H]3[C@@H](O)C[C@]12C
inactive: Potency [1] | Potency [2] | Potency [3] | Potency [4]

CC1=CC2OC3CC4OC(=O)C=CC=CC(=O)OCCC(C)C(O)C(=O)OCC2(CC1O)C4(C)C31CO1 (stereo unspecified)
inactive: Potency [1] | Potency [2] | Potency [3] | Potency [4]

CC/C=C\C[C@H](O)/C=C/C=C\C/C=C\C/C=C\CCCC(=O)O
inactive: activity change, negative = inhibition [1] -0.193% [at 0.757 µM] | activity change, negative = reduced viability [2] 19.4% [at 0.757 µM] | activity change, negative = lower viability [3] 7.46% [at 0.757 µM] | activity change, negative = inhibition [4] 12.1% [at 0.757 µM]

O=C(O)Cc1c[nH]c2ccccc12
inactive: Potency [1] | Potency [2] | Potency [3] | Potency [4] | outcome [6]

O=C(O)[C@H](O)[C@@H](O)C(=O)O
inactive: Potency [1] | Potency [2] | Potency [3] | Potency [4]

C=C1[C@H]2CC[C@@H]3[C@H]2C(C)(C)CCC[C@]13C
inactive: Potency [1] | Potency [2] | Potency [3] | Potency [4]

O=c1c2c(O)cc(O)cc2oc2c(O)ccc(O[C@H]3O[C@@H](CO)[C@H](O)[C@@H](O)[C@@H]3O)c12
inactive: Potency [1] | Potency [2] | Potency [3] | Potency [4]

C[C@@H]1OC(=O)[C@H]2C[C@H]3CCCC[C@@H]3[C@@H](/C=C/[C@H]3CCC[C@H](C)N3C)[C@@H]12
inactive: Potency [1] | Potency [2] | Potency [3] | Potency [4] | Potency [5]

O=c1c(O)c(-c2ccc(O)c(O)c2)oc2cc(O)ccc12
inactive: Potency [1] | Potency [2] | Potency [3] | Potency [4] | outcome [6] | Potency [7]

COc1ccc(-c2cc(=O)c3ccc(O)cc3o2)cc1
inactive: Potency [1] | Potency [2] | Potency [3] | Potency [4]

O=c1cc(-c2ccccc2)oc2cc(O)c(O)c(O)c12
inactive: Potency [1] | Potency [2] | Potency [3] | Potency [4] | outcome [6] | Potency [7] | Potency [8]
